The structures appear in SMILES notation. Screen size: about 100,000 compounds; about 4,200 (4.2%) were called active.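 How the source made its calls: active means single-dose well whose peak fluorescence ratio is a statistical outlier from its plate by either plate-standardised score or position-corrected B-score; inactive means the rest.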 The entries come from a sample that favours actives as a whole.

The assay deals with Voltage-dependent T-type calcium channel subunit alpha-1H (Homo sapiens) (UniProt O95180). Kind of assay: Cav3.2 calcium influx blockers – cell-based, Fluo-4 calcium fluorescence, FDSS, MLSMR library, primary screen (AID 449739). The following applies: Cav3.2-expressing cells, at 10 µM, active compounds read low.
Chain of Voltage-dependent T-type calcium channel subunit alpha-1H (Homo sapiens) (O95180 whole entry, looked up): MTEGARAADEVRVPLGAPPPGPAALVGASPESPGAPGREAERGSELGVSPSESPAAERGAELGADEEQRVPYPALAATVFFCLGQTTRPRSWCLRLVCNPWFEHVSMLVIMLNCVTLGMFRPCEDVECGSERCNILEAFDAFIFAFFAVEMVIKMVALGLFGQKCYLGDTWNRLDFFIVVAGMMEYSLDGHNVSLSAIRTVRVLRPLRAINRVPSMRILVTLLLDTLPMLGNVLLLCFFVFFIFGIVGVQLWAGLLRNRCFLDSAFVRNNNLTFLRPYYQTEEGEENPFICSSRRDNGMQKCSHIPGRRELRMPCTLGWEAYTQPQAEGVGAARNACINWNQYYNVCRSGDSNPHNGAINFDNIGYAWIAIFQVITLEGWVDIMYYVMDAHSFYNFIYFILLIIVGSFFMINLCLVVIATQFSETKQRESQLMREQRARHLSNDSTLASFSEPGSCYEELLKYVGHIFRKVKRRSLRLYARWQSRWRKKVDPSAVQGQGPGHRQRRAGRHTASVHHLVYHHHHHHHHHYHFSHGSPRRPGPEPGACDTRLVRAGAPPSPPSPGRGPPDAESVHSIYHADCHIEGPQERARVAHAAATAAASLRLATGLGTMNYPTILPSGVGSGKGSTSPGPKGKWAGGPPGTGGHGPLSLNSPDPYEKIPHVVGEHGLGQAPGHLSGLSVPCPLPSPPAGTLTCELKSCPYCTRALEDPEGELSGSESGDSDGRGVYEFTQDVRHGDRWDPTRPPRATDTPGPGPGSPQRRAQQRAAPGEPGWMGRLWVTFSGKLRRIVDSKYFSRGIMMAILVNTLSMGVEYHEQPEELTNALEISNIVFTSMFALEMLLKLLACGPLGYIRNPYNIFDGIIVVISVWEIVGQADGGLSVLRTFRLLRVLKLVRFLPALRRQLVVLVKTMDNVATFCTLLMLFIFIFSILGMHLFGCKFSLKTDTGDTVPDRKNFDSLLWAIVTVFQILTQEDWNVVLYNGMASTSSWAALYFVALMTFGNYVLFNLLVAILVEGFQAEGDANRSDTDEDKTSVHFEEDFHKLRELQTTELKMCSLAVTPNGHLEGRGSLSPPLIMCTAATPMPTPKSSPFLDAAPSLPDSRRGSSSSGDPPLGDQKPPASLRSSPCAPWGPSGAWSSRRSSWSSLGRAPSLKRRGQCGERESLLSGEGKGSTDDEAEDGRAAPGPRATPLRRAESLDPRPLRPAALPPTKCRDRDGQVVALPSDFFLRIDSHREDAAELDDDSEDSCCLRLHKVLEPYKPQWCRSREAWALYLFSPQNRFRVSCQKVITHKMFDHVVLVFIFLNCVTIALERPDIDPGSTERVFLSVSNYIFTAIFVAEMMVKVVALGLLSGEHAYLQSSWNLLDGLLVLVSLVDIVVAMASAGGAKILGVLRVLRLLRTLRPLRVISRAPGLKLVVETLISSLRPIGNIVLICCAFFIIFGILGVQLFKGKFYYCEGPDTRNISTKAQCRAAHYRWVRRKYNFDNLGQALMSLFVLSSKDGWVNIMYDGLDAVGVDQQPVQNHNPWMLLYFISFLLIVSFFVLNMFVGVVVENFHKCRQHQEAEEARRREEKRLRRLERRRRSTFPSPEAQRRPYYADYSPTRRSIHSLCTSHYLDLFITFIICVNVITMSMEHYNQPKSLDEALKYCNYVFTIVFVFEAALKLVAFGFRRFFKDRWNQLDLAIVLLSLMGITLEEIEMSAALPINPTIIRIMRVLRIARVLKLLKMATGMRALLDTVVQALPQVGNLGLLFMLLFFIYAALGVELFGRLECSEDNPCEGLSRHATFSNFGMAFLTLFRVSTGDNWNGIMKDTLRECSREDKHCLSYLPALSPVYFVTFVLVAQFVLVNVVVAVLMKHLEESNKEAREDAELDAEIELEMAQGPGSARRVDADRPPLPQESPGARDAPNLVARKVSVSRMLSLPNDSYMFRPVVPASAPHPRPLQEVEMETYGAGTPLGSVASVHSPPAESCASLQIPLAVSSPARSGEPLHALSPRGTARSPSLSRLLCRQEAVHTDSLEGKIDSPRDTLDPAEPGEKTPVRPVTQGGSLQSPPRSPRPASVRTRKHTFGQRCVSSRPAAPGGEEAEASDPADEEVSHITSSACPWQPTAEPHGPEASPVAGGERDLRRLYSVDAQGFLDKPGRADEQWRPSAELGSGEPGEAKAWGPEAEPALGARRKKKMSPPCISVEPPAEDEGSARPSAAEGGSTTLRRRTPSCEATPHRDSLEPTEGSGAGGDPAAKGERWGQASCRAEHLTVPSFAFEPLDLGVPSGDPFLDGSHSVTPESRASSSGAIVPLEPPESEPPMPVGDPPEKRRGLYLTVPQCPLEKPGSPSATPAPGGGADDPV
For the compound `C=CC(COCc1ccccc1)N(Cc1ccccc1)S(=O)(=O)c1ccccc1Br` (stereo not drawn), the B-score is -0.978 (inactive). Under `COc1ccc(SCCN2CCN(CC(C)C)CCC2=O)cc1` stands 0.677 (inactive). As to `CCO[C@H]1OC(C(=O)O)=C[C@@H](C2CCCCC2)[C@@H]1CCCO`, the B-score is -0.908 (inactive). As to `COc1ccc(N2CCN(C(c3cc4ccc(C)cc4[nH]c3=O)c3nnnn3C3CCCC3)CC2)cc1` (stereo not drawn), the B-score was -2.59 (inactive). Under `Cc1cccc(N(C(=O)Cc2cccs2)C(C(=O)NC2CCCC2)c2ccsc2)c1` (stereo not drawn) stands -1.16 (inactive); under `COc1ccc(-c2n[nH]c(C)c2-c2ccc(OC)c(OC)c2)c(O)c1`, -1.02 (inactive); under `O=C(CCNS(=O)(=O)c1ccccc1C(F)(F)F)NCc1ccc2c(c1)OCO2`, -0.223 (inactive). Under `Clc1ccc(COn2c(-c3ccc(Cl)cc3Cl)nc3ncccc32)cc1` stands -5.63 (active); under `COC(=O)[C@H](Cc1ccccc1)NC(=O)[C@@H]1C[C@H]1[C@@H](NC(=O)OCc1ccccc1)c1ccccc1`, 0.0644 (inactive); under `ONC(=Nc1ccc(Cl)cc1)c1ccccc1Cl`, -1.41 (inactive). Under `O=c1oc2cc(O)ccc2cc1-c1ccc(F)cc1` stands -0.437 (inactive). As to `CCCCCCNS(=O)(=O)c1ccccc1Br`, the B-score was -1.42 (inactive). Under `Nc1c(-c2cccc(Cl)c2)cnn1-c1cccc([N+](=O)[O-])c1` stands -4.85 (active); under `O=C(NCC1CCCO1)/C(=C\c1ccco1)NC(=O)c1ccccc1` (stereo not drawn), 0.14 (inactive); under `Cc1c(C(=O)OC(C)C)sc(NC(=O)c2cccnc2)c1C#N`, -2.15 (inactive).

For the compound `CC(C)C(=O)Nc1cccc(NC(=S)NC(=O)C(c2ccccc2)c2ccccc2)c1`, the B-score is -5.49 (active). Under `C=CCC1(C(=O)N(C)Cc2ccccc2)CCN(C(=O)OC(C)(C)C)CC1` stands -0.119 (inactive); under `NS(=O)(=O)c1ccc(Nc2nc(-c3ccccc3)cs2)cc1`, 0.0269 (inactive). As for `O=C(O)CC(c1ccccc1)n1cnnn1` (stereo not drawn), the B-score is 0.533 (inactive). As for `CCCn1c(C)cc(C(=O)COC(=O)c2c(C)nn(-c3ccccc3)c2C)c1C`, the B-score is -3.42 (inactive). Under `CCCOc1ccc(N2C(=O)CC(N(CCc3ccc(S(N)(=O)=O)cc3)C(C)=O)C2=O)cc1` (stereo not drawn) stands -0.148 (inactive); under `O=C(CC1NCCNC1=O)Nc1ccc(Oc2ccccc2)cc1` (stereo not drawn), -5.21 (active); under `C=CCn1c(COc2ccccc2)nnc1SCC(=O)NCC(=O)OCC`, 0.062 (inactive).

Turning to `CC(C)NC(=O)NCCCCCCS(C)=O` (stereo not drawn), the B-score is 0.449 (inactive).

On to `CN1CCN(C(CNS(=O)(=O)c2cccs2)c2cccnc2)CC1` (stereo not drawn), for which the B-score is -0.131 (inactive). Regarding `Cc1cc(C)c2nc(NC(=O)c3ccc4c(c3)OCO4)sc2c1`, the B-score is 0.981 (inactive). Turning to `Cc1ccc(-c2nc3ccccc3[nH]2)cc1NC(=O)c1sc2ccccc2c1Cl`, the B-score is -3.3 (inactive).

`NC(=O)[C@H]1CC2(CC(c3cccc(NC(=O)[C@H]4CCC(=O)N4)c3)=NO2)CN1C(=O)c1ccccc1C(=O)c1ccccc1` (stereo partly drawn): the B-score was -0.157 (inactive).

`CSc1ccc(S(=O)(=O)NC2CCCCC2)cc1`: the B-score was -0.215 (inactive). In the case of `CCC(=O)Nc1cccc(C2=NOC3(C2)C[C@@H](C(N)=O)N(C(=O)c2cc([N+](=O)[O-])cc([N+](=O)[O-])c2C)C3)c1` (stereo partly drawn) it was 0.296 (inactive). Under `NC(N)=NCCCc1cn(CC(=O)N2CCNCC2)nn1` stands 0.0996 (inactive); under `COc1ccc(C(=O)NC(=S)NNC(=O)CCc2ccccc2)cc1`, -4.4 (active). Under `COc1ccc(C(c2nnnn2C2CCCCC2)N2CCN(c3ccccc3F)CC2)cc1` (stereo not drawn) stands -6.41 (active); under `Cc1ccc(-c2nn(-c3ccccc3)cc2/C=N/NC(=O)c2ccc3c(c2)OCO3)cc1`, -3.75 (inactive); under `COCOc1cc(O)c(C(=O)/C=C/c2ccc(OCOC)c(OCOC)c2)c(OCOC)c1`, 0.785 (inactive).

For the compound `O=C(CN1CCN(c2ccccn2)CC1)NC1CCCCC1`, the B-score is 0.646 (inactive). Under `Cc1ccc(NC(=O)c2nc[nH]c2C(=O)N[C@@H](CCCCNC(=O)OC(C)(C)C)C(=O)OC(C)(C)C)cc1` stands -0.574 (inactive); under `CCOC(=O)C(C)Sc1nc2ccccc2c(=O)n1CC1CCCCC1` (stereo not drawn), -2.88 (inactive); under `COc1ccccc1NC(=O)CSc1nnc(Cn2nnc(-c3ccccc3)n2)n1-c1ccccc1`, -7.2 (active). Under `Cc1ccc2c(c1)-c1c(ssc1=S)C(C)(C)N2C(=O)CN1C(=O)c2ccccc2C1=O` stands -1.31 (inactive); under `O=Cc1c(N2CCN(c3cccc(Cl)c3)CC2)nc2ccccn2c1=O`, -1.81 (inactive); under `Cc1ccc(C(=O)N/C(=C/C=C/c2ccccc2)C(=O)NCc2ccco2)cc1`, -4.77 (active).

For the compound `O=C(Nc1ccccc1)O/N=C1\CCCCC1c1ccc([N+](=O)[O-])cc1[N+](=O)[O-]` (stereo not drawn), the B-score was -1.88 (inactive). In the case of `CCOc1ccc2c(c1)cc(CN(C(=O)CC)C1CCCCC1)c1nnnn12` it was -4.82 (active); in that of `O=C(O)/C=C/C(=O)Nc1ccc(F)cc1F`, 0.769 (inactive). In the case of `Cc1ccc(-c2csc(N(Cc3ccco3)C(=O)c3cccs3)n2)cc1` it was -1.85 (inactive); in that of `CNC(=O)c1ccc2nc(NC(C)=O)sc2c1`, 1.09 (inactive); in that of `CNC(=S)N1N=C(c2ccccc2)CC1c1ccc(Br)cc1` (stereo not drawn), -7.33 (active). In the case of `COc1ccc(C(=O)Nc2ccc(S(=O)(=O)NC(C)C)cc2)cc1` it was 1.46 (inactive). For `CCN(CC)CCC(c1cc(OC)c(OC)c(OC)c1)c1c(OC)cc(OC)c2c(-c3ccccc3)cc(=O)oc12` (stereo not drawn), the B-score is -1.5 (inactive). In the case of `COc1ccc(C[C@H]2CN3C(=NC[C@H]3C)N2CCNC(=O)CCC2CCCCC2)cc1` it was -0.267 (inactive); in that of `COc1ccc(NC(=O)CCN2CCCC2)c(OC)c1`, 0.0598 (inactive); in that of `O=C(NCc1ccco1)c1cc2sccc2n1Cc1ccc(F)cc1`, -5.53 (active). In the case of `CCCNC(=S)NC1CC2CCCC(C1)N2CC(C)C` (stereo not drawn) it was 1.82 (inactive); in that of `CCO[C@@H]1OC(C(=O)NC2CC2)=C[C@H](C)[C@H]1CCCO`, 0.361 (inactive). Under `CCO[C@@H]1OC(C(=O)NCc2nc3ccccc3[nH]2)=C[C@H](C2CCCCC2)[C@H]1CCCO` stands -0.192 (inactive); under `Cc1ccc(C)c(NC(=O)C2CC(=O)N(C(C)C)C2)c1` (stereo not drawn), -0.00724 (inactive); under `O=C(CSc1nnc(-c2ccccn2)n1-c1ccccc1)Nc1ccc2c(c1)OCO2`, 0.144 (inactive).

`Cc1cc2nc(C)n(CCCNC(=O)Nc3ccccc3)c2cc1C`: the B-score is -1.52 (inactive). In the case of `O=C(COc1ccc(Cl)cc1)NCCC1=CCCCC1` it was -2.12 (inactive). Under `CN1CC(c2ccccc2)C2(COc3ccccc3C2=O)C12C(=O)Nc1ccccc12` (stereo not drawn) stands -2.68 (inactive); under `CC(C)(C)Oc1ccccc1Nc1nc(NCCO)nc(N2CCCC2)n1`, 0.107 (inactive). In the case of `COc1c(O)cc2oc(-c3ccc(O)c(O)c3)cc(=O)c2c1O` it was 1.78 (inactive); in that of `COc1ccc(C(=O)CN(C(=O)c2ccc(Cl)cc2)N2C(=O)c3ccccc3C2=O)cc1`, -1.99 (inactive); in that of `CCCCOC(=O)Cn1c(=O)n(CC(=O)OCCCC)c2cc(C)ccc21`, -8.75 (active). With `CC1(C)CC(=O)C2=C(C1)N=C1SCCC(=O)N1C2c1ccc(C(F)(F)F)cc1` (stereo not drawn), the B-score is -1.88 (inactive). Under `COc1ccc(CC(=O)Nc2sc(Cc3ccccc3)c(C)c2C(N)=O)cc1` stands -0.493 (inactive); under `Cc1ccc(C(=O)N/N=C/c2sc(=O)n(Cc3cccc(C(=O)O)c3)c2Cl)cc1`, 2.4 (inactive). As to `CCOc1ccc(Nc2nc(Cc3nnc(SCC(=O)NC4CCCC4)n3C)cs2)cc1`, the B-score was -0.148 (inactive). In the case of `CCOc1ccc(C2=CC(c3ccccc3)n3ncnc3N2)cc1` (stereo not drawn) it was -0.0885 (inactive). In the case of `COc1ccc(C(C(=O)NCc2ccccc2)N(Cc2cccs2)C(=O)c2cnccn2)cc1` (stereo not drawn) it was -0.0118 (inactive); in that of `COC(C[C@@H]1O[C@@H]1C(=O)[C@H](C)OCc1ccccc1)OC`, -0.00689 (inactive). As for `CCOC(=O)c1cccc(NC(=O)c2ccc(F)cc2F)c1`, the B-score was 0.631 (inactive). In the case of `COc1ccc(NC(=O)Cn2c(-c3ccc(OC)cc3)cn(-c3ccc(C)cc3)c2=O)cc1` it was -4.33 (active).

`O=C(Nc1ncc2c(n1)-c1ccccc1OC2)c1ccc(Cl)cc1`: the B-score is -4.5 (active).

Take `O=C1N=C(N2CCCC2)S/C1=C\c1cccc(Br)c1`: the B-score is 0.36 (inactive). In the case of `COc1cccc(NC(=O)CN(C)S(=O)(=O)c2ccc(C)cc2)c1` it was 0.446 (inactive); in that of `Cn1cnc([N+](=O)[O-])c1Sc1ccccc1`, 0.333 (inactive); in that of `CC[C@@H](C)[C@@H](C(=O)N1CCN(C(=O)OC(C)(C)C)CC1)n1cc(CCC(=O)O)nn1`, 1.09 (inactive). Under `Cc1ccc(C(=O)NCC(=O)O)cc1S(=O)(=O)N1CCCCC1` stands 1.06 (inactive); under `CCN(CC)S(=O)(=O)c1ccc(N(C)Cc2ccc(C(F)(F)F)cc2)nc1`, -5.7 (active). For the compound `Cc1nc(C)c(C(=O)N(c2ccc(C)c(C)c2)C(C(=O)NCc2ccco2)c2ccccc2)s1` (stereo not drawn), the B-score is -0.655 (inactive). In the case of `COC(=O)CN1C(C)=Nc2ccc(Br)cc2C1c1ccccc1` (stereo not drawn) it was -0.737 (inactive). Under `CCCCc1nc2ccccc2c(=O)n1NC(=O)c1c(O)c2cccc3c2n(c1=O)CC3` stands -7.27 (active). In the case of `O=C(c1ccc(Cl)cc1)c1cnc(Nc2ccccc2)s1` it was 0.657 (inactive); in that of `c1ccc(CSc2nnc(-c3ccco3)n2Cc2ccccc2)cc1`, -4.26 (active). For `CCn1c(=O)cc(OCC(=O)NCCCN2CCN(c3cccc(Cl)c3)CC2)c2ccccc21`, the B-score was 0.375 (inactive). In the case of `Cc1cccc(NC(=S)NCc2ccc3[nH]c4c(c3c2)CCCC4)c1` it was -3.54 (inactive).
